The list shows a part of the results. Inconclusive results are not listed. Active and inactive are the calls of the source. Cut-off read from the data, not from the text of the source, unless noted: active = activity change below about -38% (passing the limit was not always enough); inactive = the rest.
Test: Ring1 de-repression measured by qPCR – cell-based, mouse ESC, RT-qPCR, cherry-pick, esBAF inhibitor project, confirmation (AID 743176;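 active = Ring1 gene expression raised more than 2-fold over untreated cells in both replicates at either tested dose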;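 note: Ring1 transcript normalised to actin housekeeping signal by TaqMan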)
Conditions: mouse ESC E14, Ring1 mRNA RT-qPCR fold change; Ring1 fold increase; at 7 µM; stronger effect = higher value
Work on Cc1ccc(-c2nc(COC(=O)c3c(C)noc3C)cs2)cc1 yielded a fold change of 1.44.
In the case of Cc1cc(Cl)nc(NC(=O)Nc2cccc(Cl)c2)n1, the fold change is reported as 1.34.
Molecule O=C(CCNC(=O)c1ccccc1)Nc1nc2ccccc2s1 has a fold change of 1.2.
COc1cc2ccccc2cc1C(=O)Nc1ccccc1C showed a fold change of 1.25.

Same assay, conditions: mouse ESC E14, Ring1 mRNA RT-qPCR fold change; at 33 µM; stronger effect = higher value
With Cc1ccc(-c2nc(COC(=O)c3c(C)noc3C)cs2)cc1 the fold change was 1.18 (inactive).
In the case of Cc1cc(Cl)nc(NC(=O)Nc2cccc(Cl)c2)n1, the fold change is reported as 1.28 (inactive).
For O=C(CCNC(=O)c1ccccc1)Nc1nc2ccccc2s1, the fold change was 0.581 (inactive).
For COc1cc2ccccc2cc1C(=O)Nc1ccccc1C, the fold change was 0.965 (inactive).

Test: Fgf4 repression measured by qPCR – cell-based, mouse ESC, RT-qPCR, cherry-pick, esBAF inhibitor project, confirmation (AID 743177;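 active = Fgf4 expression under 0.8 fold of control in both repeat measurements at one or both tested doses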;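 note: Fgf4 transcript normalised to actin in duplex TaqMan qPCR; cells exposed to compound for 24 h before lysis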)
Conditions: mouse ESC E14, Fgf4 mRNA qPCR fold change; Fgf4 expression; at 7 µM; stronger effect = lower value
Molecule Cc1ccc(-c2nc(COC(=O)c3c(C)noc3C)cs2)cc1 has a Fgf4 expression fold change of 1.15.
Cc1cc(Cl)nc(NC(=O)Nc2cccc(Cl)c2)n1 gave a Fgf4 expression fold change of 0.987.
Molecule O=C(CCNC(=O)c1ccccc1)Nc1nc2ccccc2s1 has a Fgf4 expression fold change of 0.839.
For COc1cc2ccccc2cc1C(=O)Nc1ccccc1C, the Fgf4 expression fold change was 0.978.

Same assay, conditions: mouse ESC E14, Fgf4 mRNA qPCR fold change; at 33 µM; stronger effect = lower value
In the case of Cc1ccc(-c2nc(COC(=O)c3c(C)noc3C)cs2)cc1, the Fgf4 expression fold change is reported as 1.07 (inactive).
In the case of Cc1cc(Cl)nc(NC(=O)Nc2cccc(Cl)c2)n1, the Fgf4 expression fold change is reported as 1.08 (inactive).
With O=C(CCNC(=O)c1ccccc1)Nc1nc2ccccc2s1 the Fgf4 expression fold change was 0.653 (active).
For COc1cc2ccccc2cc1C(=O)Nc1ccccc1C, the Fgf4 expression fold change was 0.878 (inactive).

Test: Bmi1 mRNA increase in mouse ESCs – cell-based, RT-qPCR, mouse ESC, single point, cherry-pick, confirmation (AID 743180;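 active = Bmi1 expression fold change above 6 at either tested concentration, seen in replicate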;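 note: higher fold means more Bmi1 de-repression and stronger esBAF inhibition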)
Conditions: mouse ESC E14, Bmi1 mRNA qPCR fold; Bmi1 de-repression; at 7 µM; stronger effect = higher value
Cc1ccc(-c2nc(COC(=O)c3c(C)noc3C)cs2)cc1 showed a fold change of 1.56.
Cc1cc(Cl)nc(NC(=O)Nc2cccc(Cl)c2)n1 showed a fold change of 1.61.
For O=C(CCNC(=O)c1ccccc1)Nc1nc2ccccc2s1, the fold change was 1.36.
In the case of COc1cc2ccccc2cc1C(=O)Nc1ccccc1C, the fold change is reported as 1.37.

Same assay, conditions: mouse ESC E14, Bmi1 mRNA qPCR fold; at 33 µM; stronger effect = higher value
In the case of Cc1ccc(-c2nc(COC(=O)c3c(C)noc3C)cs2)cc1, the fold change is reported as 1.73 (inactive).
In the case of Cc1cc(Cl)nc(NC(=O)Nc2cccc(Cl)c2)n1, the fold change is reported as 1.24 (inactive).
In the case of O=C(CCNC(=O)c1ccccc1)Nc1nc2ccccc2s1, the fold change is reported as 1.77 (inactive).
In the case of COc1cc2ccccc2cc1C(=O)Nc1ccccc1C, the fold change is reported as 1.49 (inactive).

Test: viability loss in A549 cells – cell-based, plate reader, single point, cherry-pick, cytotoxicity control (AID 743188; call rule not given here)
Conditions: at 25 µM
For Cc1ccc(-c2nc(COC(=O)c3c(C)noc3C)cs2)cc1, the cell viability change % (negative = cytotoxic) was -1.11% (inactive).
In the case of Cc1cc(Cl)nc(NC(=O)Nc2cccc(Cl)c2)n1, the cell viability change % (negative = cytotoxic) is reported as -1.39% (inactive).
In the case of O=C(CCNC(=O)c1ccccc1)Nc1nc2ccccc2s1, the cell viability change % (negative = cytotoxic) is reported as -14% (inactive).
In the case of COc1cc2ccccc2cc1C(=O)Nc1ccccc1C, the cell viability change % (negative = cytotoxic) is reported as -15.3% (inactive).

Test: viability loss in HepG2 cells – cell-based, plate reader, single point, cherry-pick, cytotoxicity control (AID 743189; in the data active = activity change below about -50%)
Conditions: at 25 µM, stronger effect = lower value
With Cc1ccc(-c2nc(COC(=O)c3c(C)noc3C)cs2)cc1 the activity change, negative = inhibition was -41.9% (inactive).
For Cc1cc(Cl)nc(NC(=O)Nc2cccc(Cl)c2)n1, the activity change, negative = inhibition was -22.4% (inactive).
For O=C(CCNC(=O)c1ccccc1)Nc1nc2ccccc2s1, the activity change, negative = inhibition was 11.7% (inactive).
In the case of COc1cc2ccccc2cc1C(=O)Nc1ccccc1C, the activity change, negative = inhibition is reported as -26.3% (inactive).

Test: viability loss in HEK293 cells – cell-based, plate reader, single point, cherry-pick, cytotoxicity control (AID 743190)
Conditions: at 25 µM
In the case of Cc1ccc(-c2nc(COC(=O)c3c(C)noc3C)cs2)cc1, the activity change, negative = inhibition is reported as -15.3% (inactive).
In the case of Cc1cc(Cl)nc(NC(=O)Nc2cccc(Cl)c2)n1, the activity change, negative = inhibition is reported as 1.81% (inactive).
For O=C(CCNC(=O)c1ccccc1)Nc1nc2ccccc2s1, the activity change, negative = inhibition was -12.3% (inactive).
For COc1cc2ccccc2cc1C(=O)Nc1ccccc1C, the activity change, negative = inhibition was -24.6% (inactive).

From PubChem BioAssay
